Rows were chosen to be rich in hits. Some 2.9% of all compounds tested hit in one or more screens of this group.
Pol beta inh = qHTS Assay for Inhibitors of DNA Polymerase Beta; Pol beta primer extension/strand displacement, fluorescence kinetic; P06746; actives 1.3% (n = 340,000); Potency, µM (top dose mostly 114 µM), most hits filed as inhibitors
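Values derive from four-parameter Hill fits of normalized kinetic data: reads at 0 and 10 min following addition of 50 nM substrate to 10 nM Pol beta preincubated 15 min with compound.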
Pol kappa inh-1 = qHTS for Inhibitors of Polymerase Kappa; DNA polymerase kappa (Homo sapiens), Q9UBT6; actives 0.53% (n = 400,000); Potency, µM (titrated, usually from 107 µM), most hits filed as inhibitors; purified Pol kappa, fluorescent DNA synthesis assay, 10 min
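Activity was followed as the change in fluorescence between reads at 0 and 10 min after starting the reaction with 50 nM substrate. Beforehand, 10 nM polymerase had been preincubated with compound for 15 min at room temperature.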
Pol eta inh-1 = qHTS for Inhibitors of Polymerase Eta; DNA polymerase eta (Homo sapiens), Q9Y253; recombinant Pol eta, fluorescent DNA replication assay; Potency, µM (titrated, usually from 114 µM), actives largely listed as inhibitors; actives 1.2% (n = 390,000)
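Fluorescent replication assay: 50 nM final substrate added after a 15 min room-temperature compound preincubation with 10 nM enzyme. Signal taken at 0 min and again at 10 min.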
Pol iota inh = qHTS for Inhibitors of Polymerase Iota | DNA polymerase iota (Homo sapiens), Q9UNA4 | Pol iota fluorescent replication assay, 10 min | Potency, µM (highest dose often 115 µM), usual class: inhibitors | actives 1% (n = 390,000)
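Fluorescent replication assay read twice, at 0 min and 10 min after adding 50 nM (final) substrate. Enzyme (10 nM) and compounds were first incubated 15 min at room temperature; enzyme-free buffer wells were negative controls.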
PI5P4K alpha inh = qHTS for Inhibitors of phosphatidylinositol 5-phosphate 4-kinase (PI5P4K); Phosphatidylinositol 5-phosphate 4-kinase type-2 alpha (Homo sapiens), P48426; PI5P4Kalpha enzyme, ADP-Glo luminescence, 60 min; active compounds read low; max response, %; actives 1.2% (n = 330,000); active = max response of -50% or lower; inconclusive = between -30% and -50%; inactive = -30% or higher; also: value at the top dose of about 77 µM
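Enzyme plus substrate dispensed, test compounds pinned in, then ATP (5 microM final) added. After 60 min at RT, ADP-Glo reagent 1 for 45 min and reagent 2 for 30 min preceded luminescence imaging.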
12-LOX inh = Primary qHTS assay for inhibitors of human arachidonate 12S-lipoxygenase (ALOX12): Round 2; Potency, µM (doses to about 108 µM), most hits filed as inhibitors; Polyunsaturated fatty acid lipoxygenase ALOX12 (Homo sapiens), P18054; AID 1671190, 2021; actives 1.1% (n = 580,000); purified 12hLO, xylenol orange hydroperoxide absorbance
Target sequence (P18054 whole entry, looked up): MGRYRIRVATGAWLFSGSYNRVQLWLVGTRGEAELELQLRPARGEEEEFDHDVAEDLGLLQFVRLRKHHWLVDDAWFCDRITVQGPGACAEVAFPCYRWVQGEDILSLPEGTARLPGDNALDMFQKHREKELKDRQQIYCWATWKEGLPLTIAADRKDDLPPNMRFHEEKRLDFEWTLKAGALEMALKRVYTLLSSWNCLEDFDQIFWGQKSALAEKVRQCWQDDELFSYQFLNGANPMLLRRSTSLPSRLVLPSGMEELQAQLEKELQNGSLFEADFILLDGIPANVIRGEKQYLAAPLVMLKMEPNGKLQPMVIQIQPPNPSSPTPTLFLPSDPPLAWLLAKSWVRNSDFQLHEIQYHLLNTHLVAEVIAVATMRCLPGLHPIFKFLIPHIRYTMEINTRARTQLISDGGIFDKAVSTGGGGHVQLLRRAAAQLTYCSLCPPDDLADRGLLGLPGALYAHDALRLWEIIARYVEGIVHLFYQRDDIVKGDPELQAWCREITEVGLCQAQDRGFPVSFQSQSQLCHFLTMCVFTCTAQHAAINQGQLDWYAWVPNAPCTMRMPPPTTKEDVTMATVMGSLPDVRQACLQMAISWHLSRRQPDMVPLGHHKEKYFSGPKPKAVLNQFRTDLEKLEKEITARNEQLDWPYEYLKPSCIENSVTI
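Hydroperoxide product was detected by ferrous iron/xylenol orange as the 573 to 405 nm absorbance ratio. Arachidonic acid at 40 uM (final) was turned over for 30 min at room temperature by 150 nM human 12hLO, pH 7.0 Hepes buffer, after 15 min compound preincubation.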
GALK confirm = Confirmation Assay for Inhibitors of Human Galactokinase (GALK); purified GALK, Kinase-Glo ATP depletion luminescence; actives 70% (n = 150); shares compounds with Pol eta inh-1; AID 2015, 2009; Potency, µM (series often up to 115 µM), most hits filed as inhibitors
Redox cycling = Confirmatory Assay for Inhibitors of Human Galactokinase (GALK): Phenol-HRP redox assay counterscreen; Phenol red-HRP H2O2 redox cycling, absorbance 600 nm; Potency, µM (doses to about 115 µM), actives largely listed as inhibitors; actives 40% (n = 150); shares compounds with Pol eta inh-1
HEK293 viability = Secondary Assay for Inhibitors of Human Galactokinase (GALK): HEK-293 Cell Viability Assay; shares compounds with Pol eta inh-1; HEK-293 viability, ATP luminescence (CellTiter-Glo), 24/48 h; Potency, µM (top dose mostly 46.1 µM), hits mostly inhibitors; actives 10% (n = 170); AID 2547, 2010
Pol kappa inh-2 = qHTS for Inhibitors of Polymerase Kappa: Confirmatory Assay for Cherry-picked Compounds. shares compounds with Pol eta inh-1. purified Pol-kappa, fluorescent strand-displacement substrate. Potency, µM, actives largely listed as inhibitors. actives 76% (n = 920)
Pol eta inh-2 = qHTS for Inhibitors of Polymerase Eta: Confirmatory Assay for Cherry-picked Compounds | shares compounds with Pol eta inh-1 | Pol eta primer extension, TAMRA/BHQ fluorescence, 10 min | Potency, µM, hits mostly inhibitors | actives 64% (n = 2,600) | AID 720502, 2013
Numbers stand for hits; – = inactive; ? = inconclusive; · = not tested or not shown. Unless noted, calls follow the shape of the dose curve; as a rule, active = well fitted curve in the direction sought with a large enough effect; inconclusive = small, poorly fitted or top-dose-only effect, or another doubt; inactive = no such curve, though single readings can be large; an effect the other way counts as inactive or inconclusive.

SMILES	Pol beta inh	Pol kappa inh-1	Pol eta inh-1	Pol iota inh	PI5P4K alpha inh	12-LOX inh	Pol eta inh-2	others
CCCCn1c(N)c(N(CCC)C(=O)Cn2c(CSC)nc3ccccc32)c(=O)[nH]c1=O	·	·	·	·	·	–	·
Cn1nnnc1SCC1=C(C(=O)O)N2C(=O)C(NC(=O)Cn3nc(C(F)F)cc3C3CC3)C2SC1 (centres undefined)	18µM	?	20µM	35µM	–	–	?
COCCNC(=O)c1ccc(C2SCC(=O)N2Cc2ccco2)cc1 (centres undefined)	–	–	–	–	–	–	·
COc1ccc(C(=O)OCC(=O)N2c3ccccc3Sc3ccccc32)cc1OC	·	·	·	·	·	–	·
Oc1ccc(/C=N/Nc2ncnc3c2ncn3Cc2ccccc2)cc1O	3.5µM	?	3.2µM	2.2µM	?	?	48
COC(=O)c1sc(N2C(=O)C(O)=C(C(=O)c3ccc(C)o3)C2c2ccc(OC)c(OC)c2)nc1C (centres undefined)	–	–	–	–	–	·	·
O=C(Nc1ccc2[nH]c(=O)[nH]c2c1)c1ccc([N+](=O)[O-])o1	·	–	56µM	?	–	–	?	Pol kappa inh-2=?
CCOc1ccc2nc(NC(=O)CCNC(=O)c3ccccc3Cl)sc2c1	·	·	·	·	·	–	·
O=C(O)c1cccc(-n2cccc2C=C2C(=O)c3ccccc3C2=O)c1	?	–	16µM	?	–	?	76
FC(F)(F)c1cnc(Sc2nnc(C3CC3)n2C2CC2)c(Cl)c1	·	·	·	·	·	–	·
Cc1c(Cl)cnn1CC(=O)NC1C(=O)N2C(C(=O)O)=C(CSc3nnnn3C)CSC12 (centres undefined)	20µM	?	22µM	?	–	–	43
C=CCn1c(-n2nc(C)cc2C)nc2c1c(=O)n(CCN1CCOCC1)c(=O)n2C	·	·	·	·	·	–	·
COc1ccc(-c2cc(N3CCCC(NC(=O)c4cc(C)cc(C)c4)C3)n[nH]2)cc1 (centres undefined)	·	·	·	·	·	–	·
CC1CCc2sc(C(=O)NNC(=S)NCC3CCCO3)cc2C1 (centres undefined)	–	–	–	–	–	–	·
CC(C)c1ccc(/C=C(/C(=O)O)c2cccs2)cc1	·	·	·	·	·	–	·
Cc1cc(C)n2c(SCC(O)=C(C#N)c3nc4ccccc4[nH]3)nnc2n1	·	?	25µM	11µM	-74	–	?
CC(Sc1nnc(-c2ccncc2)n1C1CC1)C(=O)c1ccc(F)cc1 (centres undefined)	·	·	·	·	·	–	·
O=C(O)c1cc2c(ccc3ccccc32)oc1=O	–	·	·	·	·	–	·
Oc1c(Cl)cc(CN2CCCCC2)c2cccnc12	–	·	·	·	·	·	·
Cc1cc(C)c(C#N)c(N2CCN(c3ccccc3F)CC2)n1	–	–	–	–	–	–	·
CCCOc1ccc(Cc2nn3c(=O)/c(=C/c4ccco4)sc3nc2=O)cc1	25µM	8.9µM	25µM	6.3µM	?	?	?
O=C(O)c1cccc(Cn2c(Cl)c(/C=N/Nc3ccccc3)sc2=O)c1	–	?	45µM	?	-64	·	?
O=C(CCl)N1N=C(c2ccco2)CC1c1ccco1 (centres undefined)	25µM	22µM	10µM	3.2µM	-70	?	60
CSC1=NSC2=NC(=O)/C(=C\c3coc4ccccc4c3=O)C(=N)N12	25µM	?	13µM	?	-57	?	?
O=S(=O)(O)c1ccc(N=NNc2ccc(Br)cc2)cc1	–	–	–	–	?	–	·
SMILES	Pol beta inh	Pol kappa inh-1	Pol eta inh-1	Pol iota inh	PI5P4K alpha inh	12-LOX inh	Pol eta inh-2	others
C[C@H](NC(=O)C1CCC(CNC(=O)[C@@H]2CCCN2C(=O)OC(C)(C)C)CC1)C(=O)O (some centres undefined)	–	–	–	–	–	–	·	GALK confirm=–;Redox cycling=–;HEK293 viability=–
Cc1sc(NC(=O)CC(C)(C)CC(=O)O)c(C(N)=O)c1-c1ccccc1	·	·	·	·	·	–	·
O=C(Nc1ccc2nc3n(c(=O)c2c1)CCCCC3)c1c(F)ccc([N+](=O)[O-])c1F	–	–	16µM	?	–	–	48
CCn1cc(C(=O)O)c(=O)c2cc(F)c(N/N=C/c3ccccc3[N+](=O)[O-])cc21	?	–	5.62µM	–	?	–	42.6
Cc1cc(C=C2C(=O)c3ccccc3C2=O)c(C)n1-c1ccc(C(=O)O)cc1	?	?	25µM	35µM	–	?	?
CC(/C=N/n1c(-c2ccncc2)n[nH]c1=S)=C\c1ccco1	–	50µM	?	20µM	?	7.1µM	?
Cc1ccc(Cl)cc1N1CCN(C(=O)CSc2cc(=O)n(C)c3ccccc23)CC1	–	–	–	–	·	–	·
COc1ccccc1/C=C/C=c1\sc2nc(=O)c(Cc3ccccc3)nn2c1=O	?	35µM	20µM	4.5µM	-76	?	38
Cc1cccn2c(=O)c3cc(C#N)c(=NC(=O)c4ccco4)n(Cc4ccco4)c3nc12	14µM	?	?	?	?	?	?
CCN(CC)S(=O)(=O)c1ccc(/C=C/C(=O)OCC(=O)NCc2ccco2)cc1	·	?	16µM	35µM	-57	–	?	Pol kappa inh-2=42
COc1ccc(-c2cc(=O)c3c(O)cc(OC4OC(COC5OC(C)C(O)C(O)C5O)C(O)C(O)C4O)cc3o2)cc1O (centres undefined)	·	?	22µM	?	–	–	30	Pol kappa inh-2=12
Cc1ccc(NC(=O)CCc2nc3sc4c(c3c(=O)[nH]2)CCCC4)c(Br)c1	·	?	25µM	40µM	-66	·	85
